Screening data as filed in PubChem BioAssay.
Sampled rows, rich in hits. Any-hit rate of the full collection: about 11%.
HTT aggregate: reduces HttQ103-GFP aggregates in PC12 cells. Potency, µM (series often up to 46.1 µM), inactives show top-dose activity change, negative = inhibition, usual class: inhibitors. PC12 HttQ103-GFP aggregates, Acumen cytometry, 40 h. 220,000 compounds, 1.1% hits; note: potency is the fitted concentration of half-maximal effect; % is set by controls: 0 for no effect and ±100 for the full control effect; nearly all actives have a fitted effect of over 60% in size
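Aggregates are detected as GFP objects 1–25 µm with signal 6 STDEV over background in lysates of induced PC12 cells. These carry Huntingtin exon 1 with 103 glutamines fused to GFP under an ecdysone promoter; compounds titrated.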
CBFb RUNX1 block: blocks binding between human CBF-beta and RUNX1; AlphaScreen CBFb-His/RUNX1-biotin binding, biochemical; AID 1477; 230,000 tested, under 10 active; Q01196+Q13951; Potency, µM (top dose mostly 59.8 µM), for inactives: at the top dose activity, negative = inhibition, actives largely listed as inhibitors; note: % of control where 0% means no effect
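AlphaScreen binding: CBFb-His and RUNX1-biotin (30 nM each) preincubated 20 min, compound added for 15 min, then nickel and streptavidin beads for 90 min, all at room temperature. Disruption of the interaction by any mechanism counts as activity.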
HPGD inh: inhibitors of human 15-hydroxyprostaglandin dehydrogenase (HPGD); P15428; purified HPGD, NADH fluorescence kinetic, PGE2 substrate; Potency, µM, for inactives: at the highest dose activity change, negative = inhibition, hits mostly inhibitors; 150,000 compounds, 4.3% hits; AID 894; active = well fitted inhibition curve with a large enough effect, not every such curve was filed as active; inconclusive = small, poorly fitted or top-dose-only effect, or another doubt; inactive = no such curve, though single readings can be large or run the other way; note: potency is the fitted concentration of half-maximal effect; % is set by controls: 0 for no effect and ±100 for the full control effect
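20 nM HPGD preincubated 15 min at room temperature with compound in 50 mM Tris-HCl pH 8, 0.01% Tween 20. Started with 1 mM NAD+ and 30 uM prostaglandin E2; NADH fluorescence (360/450 nm) read 5 times over 30-s intervals, last minus first.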
PNC assembly inh: inhibitors of perinucleolar compartment assembly | activity change (PNC), negative = inhibition, % at 10 µM | 140,000 compounds, 3.1% hits | PC3M PTB-GFP, PNC prevalence imaging, 16 h; stronger effect = lower value;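 active = readout at or below -70, meaning at least 70% loss of cells showing the perinucleolar compartment, a nuclear body marking cancer cells; inconclusive = readout between -30 and a set limit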;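 note: plate controls were DMSO wells for no effect and camptothecin positive control wells for full effect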
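PC3M cells stably expressing PTB-GFP, 750–1000 cells/well, treated 16 h at 37 °C with compound (23 nl of library stock), in duplicate. After paraformaldehyde fixation and Hoechst stain, imaged at 20x; PNC prevalence scored by image analysis.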
HTT cytoprotect: cytoprotection in Huntington HTT-Q103 PC12 cell model. Potency, µM (top dose mostly 56.4 µM), for inactives: cytoprotection (ATP increase), most hits filed as activators. PC12 HTT-Q103 induced, cytoprotection, ATP luminescence, 40 h. 230,000 compounds, 0.14% hits; note: potency is the fitted concentration of half-maximal effect; % of control where 0% means no effect; nearly all actives have a fitted effect of over 45% in size
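Quantitative HTS on tebufenozide-induced (100 nM) PC12 cells expressing HTTQ103 exon 1–GFP; compounds tested as a concentration series; survival measured via cellular ATP.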
ALDH1A1 block: blocks purified human ALDH1A1 activity | Purified ALDH1A1, NADH fluorescence, propionaldehyde substrate | P00352 | Potency, µM (series often up to 75.3 µM), without a hit: at the top dose activity, negative = inhibition, hits mostly inhibitors | 220,000 compounds, 7.3% hits; active = well fitted inhibition curve with a large enough effect, not every such curve was filed as active; inconclusive = small, poorly fitted or top-dose-only effect, or another doubt; inactive = no such curve, though single readings can be large or run the other way;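 note: potency is the fitted concentration of half-maximal effect; plate controls were no enzyme wells and a reference inhibitor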
Target sequence (P00352 whole entry, looked up): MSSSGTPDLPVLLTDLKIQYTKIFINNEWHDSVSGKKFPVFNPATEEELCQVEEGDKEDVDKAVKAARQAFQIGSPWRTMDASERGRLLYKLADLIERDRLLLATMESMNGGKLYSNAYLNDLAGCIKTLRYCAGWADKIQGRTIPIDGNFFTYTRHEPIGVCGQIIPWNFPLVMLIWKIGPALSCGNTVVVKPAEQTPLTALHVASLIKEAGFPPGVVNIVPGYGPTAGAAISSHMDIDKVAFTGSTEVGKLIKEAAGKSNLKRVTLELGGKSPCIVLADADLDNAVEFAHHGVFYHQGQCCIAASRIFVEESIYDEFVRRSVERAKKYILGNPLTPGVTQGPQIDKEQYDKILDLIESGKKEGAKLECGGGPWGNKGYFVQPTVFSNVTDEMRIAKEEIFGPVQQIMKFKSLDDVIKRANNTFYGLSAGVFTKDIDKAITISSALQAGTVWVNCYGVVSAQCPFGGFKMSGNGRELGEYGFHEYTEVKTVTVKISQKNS
The depositor's hits bear a star; ? = inconclusive; . = no result shown; [ ] = dose if it differs, or a comment. Unless noted, calls come from the whole dose curve; as a rule, active = well fitted curve in the direction sought with a large enough effect; inconclusive = small, poorly fitted or top-dose-only effect, or another doubt; inactive = no such curve, though single readings can be large; an effect the other way counts as inactive or inconclusive.

SMILES	HTT aggregate	CBFb RUNX1 block	HPGD inh	PNC assembly inh	HTT cytoprotect	ALDH1A1 block
COc1cccc(/C=N/Nc2nc(Nc3ccccc3)nc(-n3nc(C)cc3C)n2)c1O	1.1µM*	?	-14%	14	-98%[10 µM]	6%
CC1=C(C(=O)OC2CCCCCC2)C(c2ccc(C)o2)C2=C(CCCC2=O)N1 (configuration not stated)	16%	-3%	?	10	22%[10 µM]	?
N#Cc1c(NC(=S)NC(=O)c2ccccc2)sc2c1CCCC2	-6%	0%	25µM*	?	6%[10 µM]	3.2µM*
O=[N+]([O-])c1ccc(-c2ccc(/C=N/Nc3nc(NCc4ccccc4)nc(N4CCOCC4)n3)o2)cc1	0%[9.22 µM]	2%	.	.	-67%[10 µM]	?
O=C(/C=C/Nc1cccc([N+](=O)[O-])c1)c1cccs1	-3%	-8%	-5%	24	0%[10 µM]	14µM*
Cc1ccc(S(=O)(=O)NCC(c2cccnc2)N(C)C)cc1 (configuration not stated)	14%	1%	-9%	39	9%	32µM*
CNC1(c2nnnn2-c2ccccc2C)CCOC(C)(C)C1 (configuration not stated)	1%[9.22 µM]	5%	.	.	33%[10 µM]	.
O=C(c1ccc(Cl)s1)N1CCCC1	-11%	-5%	7.9µM*	-19	7%	?
COc1ccc(CNC(=O)C2=C(C)C(=O)OC23CCC(C)CC3)cc1 (configuration not stated)	-23%	-3%	-8%	-8	-24%	5.6µM*
O=C(Nc1ccccc1N1CCOCC1)C1CCN(S(=O)(=O)c2ccccc2F)CC1	-20%	3%	-7%	20	14%[10 µM]	?
Cc1ccc(C(=O)Nc2ccc(S(=O)(=O)N3CCOCC3)cc2)cc1	.	1%	.	.	.	5%
Cc1ccccc1-n1nnnc1SCc1cc(=O)n2ccsc2n1	-19%	5%	.	.	6%	0.63µM*
Cc1ccc(-c2cc(C(=O)O)c3cc(Br)ccc3n2)o1	0%	?	?	-28	.	?
O=C(O)C1=C[C@@H](C2CC2)C[C@@H](OCc2ccc(CO)cc2)O1	18%[9.22 µM]	12%	.	.	29%[10 µM]	-12%
CC(C)c1ccc(/C=N/NC(=O)C(=O)NCCCN2CCOCC2)cc1	-5%	-10%	-8%	34	7%[10 µM]	14µM*
Cc1nc2ccccn2c1C(=O)CSc1ccccc1	?	4%	.	.	-28%	-14%
O=c1c2ccccc2ncn1Cc1ccc(Cl)cc1	-12%	10%	.	.	-12%	-3%
CNC(=O)[C@H](C)[C@H]1C[C@]1(C)[C@H](NC(=O)OCc1ccccc1)c1ccccc1	.	13%	-11%	.	25%	7.9µM*
CN(C)c1ccc(C=NCC2(O)CCOC(C)(C)C2)cc1 (configuration not stated)	13%	6%	-13%	26	-9%[10 µM]	0.45µM*
Cc1ccccc1NC(=O)CCSc1nnnn1-c1ccccc1	0%	-4%	-10%	43	-19%[10 µM]	8.9µM*
CCC1=NN2C(=N)/C(=C\c3cccn3-c3ccc(Br)cc3)C(=O)N=C2S1	13%	-7%	.	.	-15%	?
Cc1nn(CC(=O)Nc2ccc3c(c2)nc(CN2CCCC2)n3C)c(=O)c2ccccc12	-1%	13%	-3%	-100*	5%[0.074 µM]	-1%
CC1=CC(=C(c2ccc(N)cc2)c2ccc(N)cc2)C=CC1=N	7.9µM*	.	.	.	-62%	.
Cn1c(=O)c2c(nc(Oc3ccccn3)n2C)n(C)c1=O	-16%	3%	-13%	?	-1%[0.074 µM]	7%
C=CCn1c(SCC(=O)NCCOC)nc2scc(-c3ccco3)c2c1=O	?	1%	-13%	11	-21%	7.9µM*
SMILES	HTT aggregate	CBFb RUNX1 block	HPGD inh	PNC assembly inh	HTT cytoprotect	ALDH1A1 block
CCC1CCCCN1C(=O)CSc1nnc(-c2ccco2)o1 (configuration not stated)	-6%	4%	-4%	-14	-2%[1.9 µM]	20µM*
C=CCNC(=O)CSc1nnc(-c2ccccn2)n1Cc1ccccc1	17%[9.22 µM]	0%	.	.	10%	35µM*
O=C1CCCC2=C1C(c1ccc(Br)cc1)c1c([nH]c(=S)[nH]c1=O)N2 (configuration not stated)	13%	?	7.1µM*	-13	-4%[10 µM]	?
N=C(N)SCCN=C(N)N	.	13%	.	.	.	.
CCCCCCC1=Cc2cc(OC)c(OC)cc2C(CC(=O)/C=C/OC)O1 (configuration not stated)	.	2%[13.1 µM]	.	.	5%[10 µM]	-2%[13.5 µM]
O=C(COC(=O)CCCOc1ccc(Cl)cc1Cl)NCc1ccccc1	10%	?	?	-3	.	3%
Nc1c(C(=O)NCCN2CCOCC2)c2nc3ccccc3nc2n1CCc1ccccc1	?	?	?	?	-21%	?
C[C@H](NC(=O)c1nc[nH]c1C(=O)N[C@@H](C)c1ccccc1)C(=O)OC(C)(C)C	16%[9.22 µM]	13%	.	.	4%[10 µM]	4.5µM*
COc1ccc(C(=O)c2ccc(N(C)C)cc2)c2ccccc12	?	0%	-5%	-97*	-72%[10 µM]	-9%
CCC(=O)Nc1nnc(CCc2ccccc2)s1	-8%	2%	-26%	46	10%[10 µM]	?
Cn1c(CN2CCCC2)nc2cc(NC(=O)COc3ccccc3)ccc21	2%	-8%	-4%	?	-17%	17%
CCOC(=O)c1sc2nc(CC(=O)OC)nc(N3CCN(c4ccc(OC)cc4)CC3)c2c1C	-5%	-4%	-11%	-100*	1%	0.1µM*
C[C@@H](/C=C\c1cccc(Oc2ccc(F)cc2)c1)N(O)C(N)=O	.	25%[21.7 µM]	?	.	-44%	?
COc1ccc(C2C3=C(CC(C)(C)CC3=O)Oc3ncn(Cc4ccccc4)c(=N)c32)cc1 (configuration not stated)	-19%	-8%	2%	-27	4µM*	-10%
CN(C)S(=O)(=O)c1cccc(C(=O)N(Cc2ccc(F)cc2)Cc2ccco2)c1	-5%	-5%	-6%	-24	-2%	25µM*
O=C(N/N=C/c1ccc(N2CCCC2)c([N+](=O)[O-])c1)c1cccnc1	-5%	0%	.	.	?	0.28µM*
O=C(Oc1ccccc1)n1c(=S)oc2ccccc21	-8%	3%	-12%	?	.	?
CN1CCc2nc(NC(=O)c3cccc(S(=O)(=O)N4CCc5ccccc54)c3)sc2C1	-12%	-15%	-13%	-11	-17%	13µM*
COc1ccc(CNC(=O)c2cccc(N(C)C)c2)cc1	3%	-8%	-8%	-83*	0%	?
CNC(=S)N/N=C/c1cn(CCOc2cccc(OC)c2)c2ccccc12	4%	?	16µM*	16	?	?
CC(=O)OCC1OC(n2cnc3c(Cl)nc(Cl)nc32)C(OC(C)=O)C1OC(C)=O (configuration not stated)	.	.	-19%	.	.	?
